Experimental findings from PubChem BioAssay (NCATS) are described below.

Molecules are shown by their SMILES. Values without a mark were called inactive. Calls of active or inactive are those of the source. Calls come from the whole dose curve; as a rule, active = well fitted activation curve with a large enough effect; inconclusive = small, poorly fitted or top-dose-only effect; inactive = no such curve, though single readings can be large or run the other way. Numbered stars: 1 amine (or outer) side, 2 acyl side, 3 side chain; on linkers, the order of the positions; unused ones are H or OH. Bridge positions count the residues as written; N and C are the ends. Square brackets hold non-standard residues; d marks the D form. Peptide text beside a SMILES is read from it. I, II: the chains in the order shown. Actinocin(9to1) = Cc1c2oc3c(C)ccc(C(=O)[*:1])c3nc-2c(C(=O)[*:2])c(N)c1=O; NMeV = CN[C@H](C(=O)O)C(C)C; Sar = CNCC(=O)O
Potency is the fitted concentration of half-maximal effect.

Cytochrome P450 3A4 (Homo sapiens), sequence (P08684 whole entry, looked up): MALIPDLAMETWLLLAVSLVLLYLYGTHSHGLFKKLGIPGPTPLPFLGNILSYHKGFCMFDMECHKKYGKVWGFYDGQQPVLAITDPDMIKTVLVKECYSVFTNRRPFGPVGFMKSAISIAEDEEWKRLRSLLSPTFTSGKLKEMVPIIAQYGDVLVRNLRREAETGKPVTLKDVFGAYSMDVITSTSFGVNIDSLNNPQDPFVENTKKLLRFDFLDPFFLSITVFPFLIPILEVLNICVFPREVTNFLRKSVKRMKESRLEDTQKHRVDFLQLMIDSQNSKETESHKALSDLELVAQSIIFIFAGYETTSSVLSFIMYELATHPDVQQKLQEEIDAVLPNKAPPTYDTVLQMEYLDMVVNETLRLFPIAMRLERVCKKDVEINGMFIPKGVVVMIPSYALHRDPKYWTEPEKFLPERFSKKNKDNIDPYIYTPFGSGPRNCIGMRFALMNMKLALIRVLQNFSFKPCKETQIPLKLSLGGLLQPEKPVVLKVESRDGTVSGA

This assay concerns the target Cytochrome P450 3A4 (Homo sapiens) (UniProt P08684). The experiment in a line: qHTS Assay for Activators of Cytochrome P450 3A4 (AID 885). Note: nearly all actives have a fitted effect of over 65% in size. Conditions: recombinant CYP3A4, Luciferin-PPXE luminescence, 60 min; series mostly up to 57.1 µM; activity change, positive = activation: at the top concentration. Here is the method: NIH Molecular Libraries Screening Centers Network [MLSCN]
NIH Chemical Genomics Center [NCGC]
The P450 gene superfamily is involved in the metabolism and clearance of xenobiotics. This assay used human CYP3A4 to measure the dealkylation of luciferin-6' phenylpiperazinylyl (Luciferin-PPXE; […]) to luciferin. The luciferin is then measured by luminescence after the addition of a luciferase detection reagent. Luciferin-PPXE concentration in the assay was equal to its KM for CYP3A4. Inhibitors and some substrates limit the production of luciferin, and decrease measured luminescence; activators increase the production of luciferin and luminescence.
NCGC Assay Protocol Summary:
Two uL of enzyme and substrate mix (final concentrations: 20nM CYP3A4, 25uM Luciferin-PPXE, 200mM KPO4) were dispensed into a white, solid bottom 1536-well microtiter plate. 23nL of compound was transferred by a pin tool. The plate was incubated at RT for 10 min. Two uL of an NADPH regeneration solution (Promega supplied reagent) was dispensed and the reaction was allowed to continue for 60 min at RT. Then the reaction was stopped by reconstituted luciferin detection buffer. After another 20 min of incubation the plate was read on the ViewLux (Perkin Elmer) at 60 sec exposure and 2x2 binning. This protocol was carried out with Promega-Glo reagents and further information can be found at http://www.promega.com/tbs/tb325/tb325.pdf. Data were normalized to the to AC100 inhibition (57 uM ketoconazole).
Keywords: P450, CYP2D6, Luciferase, MLSMR, MLSCN, NIH Roadmap, qHTS, NCGC
`CC(Cc1cccc(C(F)(F)F)c1)NCCOC(=O)c1ccccc1` (stereo unspecified): the “activity change, positive = activation” value was -107%. Turning to `CN(C)CC/C=C1\c2ccccc2Sc2ccc(Cl)cc21`, the Potency result is “inactive”. As for `O=C(COc1ccc(Cl)cc1)N1CCN(Cc2ccc3c(c2)OCO3)CC1`, the “activity change, positive = activation” value was -70.6% [at 25.6 µM].

For the compound `N[C@@H](Cc1cnc[nH]1)C(=O)O`, the “activity change, positive = activation” value is -38.8%.

Turning to `O=C1CCC(c2ccc(-n3ccnc3)cc2)=NN1`, the “activity change, positive = activation” value was -94.3%. On to `CNCCC=C1c2ccccc2CCc2ccccc21`, for which the Potency entry is “inactive”. As for `CCCCc1nc(Cl)c(CO)n1Cc1ccc(-c2ccccc2-c2nn[nH]n2)cc1`, the “activity change, positive = activation” value was -76.8%. Still for that read-out and setting: for `COc1cccc2c1C(=O)c1c(O)c3c(c(O)c1C2=O)C[C@@](O)(C(C)=O)C[C@@H]3O[C@H]1C[C@H](N)[C@H](O)[C@H](C)O1` the value was -45.9%; for `COc1cc(NS(C)(=O)=O)ccc1Nc1c2ccccc2nc2ccccc12`, -37.6%.

With `CC(C)(C(=O)c1cccnc1)c1cccnc1`, the “activity change, positive = activation” value is -80.3% [at 25.6 µM]. Turning to `Cc1c2oc3c(C)ccc(C(=O)N[C@@H]4C(=O)N[C@H](C(C)C)C(=O)N5CCC[C@H]5C(=O)N(C)CC(=O)N(C)[C@@H](C(C)C)C(=O)O[C@@H]4C)c3nc-2c(C(=O)N[C@@H]2C(=O)N[C@H](C(C)C)C(=O)N3CCC[C@H]3C(=O)N(C)CC(=O)N(C)[C@@H](C(C)C)C(=O)O[C@@H]2C)c(N)c1=O` (I: T[dV]P[Sar][NMeV] / II: T[dV]P[Sar][NMeV]; ester I:1-I:C, II:1-II:C; linker I:N-II:N via Actinocin(9to1)), the “activity change, positive = activation” value is -32.4%. Same read-out and setting: for `O=C(O)c1cc2cc(Cc3cccnc3)ccc2o1` the value was -44.3%; for `CCCCOc1ccc(C(=O)CCN2CCCCC2)cc1`, -34.8%. In the case of `CCCC1O[C@@H]2C[C@H]3[C@@H]4CCC5=CC(=O)C=C[C@]5(C)[C@H]4[C@@H](O)C[C@]3(C)[C@]2(C(=O)CO)O1` (stereo partly specified), the “activity change, positive = activation” value is -87.6%. The same measure, in the same setting: for `NC(=NCCCCCCN=C(N)/N=C(\N)Nc1ccc(Cl)cc1)/N=C(\N)Nc1ccc(Cl)cc1` the value was -61.3%; for `CCOc1ccc(Cc2nccc3cc(OCC)c(OCC)cc23)cc1OCC`, -108%.

Take `CC(=O)Oc1ccc(C(c2ccc(OC(C)=O)cc2)c2ccccn2)cc1`: the Potency entry is “inactive”.

As for `Oc1c(Cl)cc(Cl)cc1Sc1cc(Cl)cc(Cl)c1O`, the “activity change, positive = activation” value was -66%.

Take `COc1cccc2c1C(=O)c1c(O)c3c(c(O)c1C2=O)C[C@@](O)(C(=O)CO)C[C@@H]3O[C@H]1C[C@H](N)[C@H](O)[C@H](C)O1`: the “activity change, positive = activation” value was -65.3%. Turning to `COc1c(C)c2c(c(O)c1C/C=C(\C)CCC(=O)O)C(=O)OC2`, the Potency entry is “inactive”. Consider `Oc1cc(O)c2c(c1)O[C@H](c1ccc(O)c(O)c1)[C@H](O)C2`, for which the “activity change, positive = activation” value is -54.4%. In the case of `Oc1ccc(O)cc1`, the “activity change, positive = activation” value was -22.6%.

`CN(C(=O)CN(CCO)CC(=O)N(C)C(C)(C)Cc1ccccc1)C(C)(C)Cc1ccccc1`: the “activity change, positive = activation” value is -58.5% [at 25.6 µM]. Still for that read-out and setting: to `O=C(OCC(O)CO)c1ccccc1Nc1ccnc2cc(Cl)ccc12` (stereo unspecified) belongs -115%. For the compound `COc1c2occc2c(OC)c2c(=O)cc(C)oc12`, the “activity change, positive = activation” value was -82.5%. On to `CNCC[C@@H](Oc1ccccc1C)c1ccccc1`, for which the “activity change, positive = activation” value is -38.9%. On the same count and under the same terms, to `CC(=O)O[C@]1(C(C)=O)CC[C@H]2[C@@H]3C[C@H](C)C4=CC(=O)CC[C@]4(C)[C@H]3CC[C@@]21C` belongs -62.9%; to `O=C1OC(c2ccc(O)cc2)(c2ccc(O)cc2)c2ccccc21`, -87.5%. Consider `O=C(CCCN1CCC(O)(c2ccc(Br)cc2)CC1)c1ccc(F)cc1`, for which the Potency was 10 µM (active).

For `O=C1c2ccccc2C(=O)C1c1ccccc1`, the “activity change, positive = activation” value is -43.5%. Consider `COc1ccc(CCN2CCC(Nc3nc4ccccc4n3Cc3ccc(F)cc3)CC2)cc1`, for which the “activity change, positive = activation” value was -50.2%.
